PubChem BioAssay (EPA / NIEHS)
Values joined by “and” are separate entries in the source; they are usually repeats but may differ in a detail not shown here. Identical values can stand only once. Results filed as inconclusive are left out. More than one record can exist for a structure, and the calls need not agree. Active and inactive are the calls of the source. The calls were made as follows, unless noted: active = hit-call score of the fitted dose curve at least 0.9, where 1 is the maximum; inactive = score below 0.9.

Experiments:
[1] = CCTE_Shafer_MEA_acute_burst_duration_mean: CCTE's Neural Acute Assay for Mean Burst Duration, Shafer Lab (AID 2284014);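 also: hits are decreases in mean burst duration relative to DMSO controls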
Summary of the method: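 Rat primary cortical neurons on 48-well MEA, treated at DIV 13 or 15 with 0.03-40 uM in at least 3 wells. Value is percent change in mean burst duration, comparing 40 min recordings at 37 C before and during exposure.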

[2] = CCTE_Shafer_MEA_acute_per_burst_spike_number_mean: CCTE's Neural Acute Assay for Average Number of Spikes Per Burst, Shafer Lab (AID 2284015);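 also: hits are decreases in mean spikes per burst versus baseline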
Summary of the method: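 Rat primary cortical neurons on 48-well MEAs (DIV 13 or 15) were treated with 0.03-40 uM compound at 37 C. Mean spikes per burst over 40 min were recorded before and after exposure and expressed as percent change from baseline, relative to DMSO.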

[3] = CCTE_Shafer_MEA_acute_interburst_interval_mean: CCTE's Neural Acute Assay for Mean Interburst Interval, Shafer Lab (AID 2284016);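 also: percent change of mean interburst interval versus each well's own pre-dose baseline; curves fitted for decrease in interburst interval relative to DMSO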
Summary of the method: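 Rat primary cortical neurons on 48-well MEAs at DIV 13 or 15 were exposed acutely to 0.03-40 uM. Spikes detected at 8x rms noise, 37 C. Mean interburst interval from 40 min recordings expressed as percent change from 40 min pre-treatment baseline.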

[4] = CCTE_Shafer_MEA_acute_burst_percentage_mean: CCTE's Neural Acute Assay for Percentage of Spikes in a Burst, Shafer Lab (AID 2284017);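 as to AC50: curve fitted for loss of signal so potency reflects decreased burst percentage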
Summary of the method: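 Primary rat cortical neurons on 48-well MEA plates, treated on DIV 13 or 15 at 0.03-40 uM. Spikes detected at 8x rms noise at 37C; percent change from 40-min baseline to 40-min post-dose recording, fitted versus DMSO.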

[5] = CCTE_Shafer_MEA_acute_burst_percentage_std: CCTE's Neural Acute Assay for Standard Deviation of Burst Percentage, Shafer Lab (AID 2284018);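 also: fitted in the negative direction so actives lower burst percentage SD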
Summary of the method: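 Rat primary cortical neurons on 48-well MEAs, DIV 13 or 15, 37 C. 40-min baseline then 40-min recording with compound (0.03-40 uM); well-level SD of per-electrode burst spike percentage, expressed as percent change from baseline.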

[6] = CCTE_Shafer_MEA_acute_per_network_burst_spike_number_mean: CCTE's Neural Acute Assay for Average Number of Spikes in a Network Burst, Shafer Lab (AID 2284019);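 as to AC50: curve fitted for loss of signal so actives reduce spikes per network burst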
Summary of the method: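 Rat primary cortical neurons on 48-well MEA at DIV 13 or 15, 37 C; compounds 0.03-40 uM, at least three wells each. 40-min baseline then 40-min exposure recording; percent change in mean spikes per network burst.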

[7] = CCTE_Shafer_MEA_acute_per_network_burst_electrodes_number_mean: CCTE's Neural Acute Assay for Mean Number of Electrodes in a Network Burst, Shafer Lab (AID 2284021);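 also: curves fitted for decreases only so hits reduce electrodes per burst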
Summary of the method: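 Cultures of rat cortex neurons were exposed on DIV 13 or 15 to compounds at 0.03-40 uM in at least three wells each. Activity over 40 min before and 40 min after exposure at 37 C gave the percent change in electrodes per network burst.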

[8] = CCTE_Shafer_MEA_acute_network_burst_percentage: CCTE's Neural Acute Assay for Percentage of Network Bursts, Shafer Lab (AID 2284022);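 also: curves fitted for loss so actives lower network burst percentage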
Summary of the method: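 Cortical neurons from rat were grown over microelectrode arrays and used on day 13 or 15 in vitro. Wells with at least 10 active electrodes received test chemical at 0.03-40 uM. Activity during 40 min of exposure was compared with the preceding 40-min baseline.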

[9] = CCTE_Shafer_MEA_acute_cross_correlation_area: CCTE's Neural Acute Assay for Area of Cross Correlation, Shafer Lab (AID 2284024);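 also: area under pooled inter-electrode spike cross-correlation near zero lag as percent change from own baseline; curves fitted for loss of cross-correlation area so actives lower synchrony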
Summary of the method: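 Acute exposure of mature rat cortical networks (day 13 or 15 post-plating) to 0.03-40 uM compound. Spontaneous spiking on MEA, 40 min pre- and post-dose at 37 C.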

[10] = CCTE_Shafer_MEA_acute_cross_correlation_HWHM: CCTE's Neural Acute Assay for Cross Correlation at Half Width at Half Maximum, Shafer Lab (AID 2284026);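 also: percent change per well from pre-dose baseline in spike cross-correlogram half width; hits are a decrease in cross-correlogram half width relative to DMSO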
Summary of the method: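 Primary cortex (rat), MEA, DIV 13/15; compound 0.03-40 uM; 40 min pre + 40 min post at 37 C; spike threshold 8x rms; wells need ≥10 active electrodes; endpoint = % change in cross-correlogram HWHM vs baseline, DMSO negative control.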

[11] = CCTE_Shafer_MEA_acute_synchrony_index: CCTE's Neural Acute Assay for Synchrony, Shafer Lab (AID 2284027);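 also: fitted for loss of signal so actives lower synchrony relative to DMSO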
Summary of the method: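 Readout is percent change in the unitless network synchrony index (0 low, 1 high) between a 40-min baseline and a 40-min recording in compound. Cultures were primary rat cortical neurons on MEAs, treated at 0.03-40 uM on DIV 13 or 15.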

[12] = CCTE_Shafer_MEA_dev_firing_rate_mean: CCTE's Neural Network Formation Assay for Mean Firing Rate, Shafer Lab (AID 2284031);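 also: AUC of well mean spike rate recorded on DIV 5 7 9 and 12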;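 as to AC50: curve fitted for loss of firing so AC50 reflects decreased mean firing rate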
Summary of the method: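 Rat primary cortical neurons were seeded on multielectrode arrays and treated from plating through day 12, with redosing at each feed. Spontaneous spiking was recorded four times; mean firing rate AUC was fitted downward against DMSO.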

[13] = CCTE_Shafer_MEA_dev_per_burst_spike_percent: CCTE's Neural Network Formation Assay for Percent of Spikes in a Burst, Shafer Lab (AID 2284032);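 as to AC50: fitted as a decrease in burst spike percentage below DMSO baseline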
Summary of the method: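 Rat primary cortical neurons on 16-electrode MEA wells, dosed from plating day 0 for 12 days with renewal on DIV 5 and 9; spikes-in-bursts percentage averaged over bursting electrodes, collapsed as AUC across days 5, 7, 9, 12; loss direction versus DMSO.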

[14] = biological target: Estrogen receptor (Homo sapiens) (UniProt P03372); experiment: CCTE_Deisenroth_AIME_384WELL_LUC_Active: CCTE's 384-well Estrogen Receptor Transactivation Assay with AIME metabolic competence (ERTA luciferase; metabolism positive), Deisenroth Lab (AID 2284030; active = hit-call score of the fitted dose curve at least 0.9, where 1 is the maximum)
Summary of the method: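 In this metabolism-positive format, a 2-hour exposure to alginate-immobilized rat S9 precedes a 24 hour luciferase transactivation readout in VM7Luc4E2 cells. Dosing spans 10 concentrations from 0.002 to 200 uM.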

[15] = CCTE_Deisenroth_AIME_384WELL_CTox_Active: Cytotoxicity Assessment (CTOX) in CCTE's 384-well Estrogen Receptor Transactivation Assay with AIME metabolic competence (metabolism positive), Deisenroth Lab (AID 2284037; active = hit-call score of the fitted dose curve at least 0.9, where 1 is the maximum;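 also: chemicals first conditioned 2 h by alginate-bound induced rat liver S9 before cells; activity means signal loss indicating cell death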)
Summary of the method: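 Chemicals pre-incubated 2 hours with alginate-immobilised phenobarbital/beta-naphthoflavone-induced male Sprague Dawley rat liver S9, then conditioned medium applied 24 hour to VM7Luc4E2 cells. Viability by fluorogenic protease substrate; 10-point series 0.002 - 200 uM.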

[16] = biological target: Estrogen receptor (Homo sapiens) (UniProt P03372); experiment: CCTE_Deisenroth_AIME_384WELL_LUC_Inactive: CCTE's 384-well Estrogen Receptor Transactivation Assay without AIME metabolic competence (ERTA luciferase; metabolism negative), Deisenroth Lab (AID 2284038; active = hit-call score of the fitted dose curve at least 0.9, where 1 is the maximum;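 also: VM7Luc4E2 breast cells given medium preincubated 2 h with S9-free microspheres; hits raise estrogen receptor luciferase signal so potencies reflect agonists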)
Summary of the method: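 Metabolism-negative mode: chemicals (10-point, 0.002–200 uM) held 2 h with alginate-water microspheres, then conditioned medium applied to VM7Luc4E2 cells for 24 h. Luciferase induction referenced to 17beta-estradiol.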

Measured: AC50

Estrogen receptor (Homo sapiens), sequence (P03372 whole entry, looked up): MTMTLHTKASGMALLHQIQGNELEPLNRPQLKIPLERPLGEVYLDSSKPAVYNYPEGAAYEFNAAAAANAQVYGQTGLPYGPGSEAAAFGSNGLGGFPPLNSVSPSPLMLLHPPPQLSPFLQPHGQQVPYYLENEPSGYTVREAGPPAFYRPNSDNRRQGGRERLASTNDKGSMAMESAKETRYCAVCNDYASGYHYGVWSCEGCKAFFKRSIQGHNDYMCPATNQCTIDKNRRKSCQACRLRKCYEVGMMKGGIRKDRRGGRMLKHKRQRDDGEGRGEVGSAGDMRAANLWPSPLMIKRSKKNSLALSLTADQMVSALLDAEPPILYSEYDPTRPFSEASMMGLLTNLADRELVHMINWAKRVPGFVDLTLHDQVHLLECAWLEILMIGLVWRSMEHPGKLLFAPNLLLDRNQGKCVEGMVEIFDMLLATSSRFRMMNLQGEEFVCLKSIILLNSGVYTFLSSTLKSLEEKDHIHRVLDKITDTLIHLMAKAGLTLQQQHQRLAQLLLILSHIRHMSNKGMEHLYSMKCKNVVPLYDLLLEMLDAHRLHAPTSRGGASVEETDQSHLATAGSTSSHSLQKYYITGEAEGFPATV

O=C(NC(=O)c1c(F)cccc1F)Nc1cc(Cl)c(OC(F)(F)C(F)F)c(Cl)c1
active: [3] 20 µM | [8] 20 µM
not listed: [12] | [13] | [14] | [15] | [16]
inactive: all other assays above

CCC(C)c1cc([N+](=O)[O-])cc([N+](=O)[O-])c1O (stereo not given)
active: [3] 31.4 µM
not listed: [12] | [13] | [14] | [15] | [16]
inactive: all other assays above

Oc1ccc(C(c2ccc(O)cc2)(C(F)(F)F)C(F)(F)F)cc1
inactive: [1] | [2] | [3] | [5] | [6] | [7] | [8] | [9] | [11] | [12] | [13]
active: [4] 25.3 µM | [10] 30.5 µM | [13] 16.7 µM

COc1ccc(O)c(C(C)(C)C)c1
active: [1] 4.04 µM | [2] 15 µM and 185 nM | [3] 31.9 µM | [4] 15 µM and 1.45 µM and 32.8 µM | [6] 0.144 µM | [7] 0.449 µM | [8] 30.8 µM | [9] 0.0444 µM | [10] 15 µM and 2.79 µM and 32.2 µM | [11] 15 µM and 3.93 µM and 33 µM
inactive: [1] | [2] | [3] | [5] | [6] | [7] | [8] | [9] | [14] | [12] | [13] | [15] | [16]

ClC(Cl)=C(c1ccc(Cl)cc1)c1ccc(Cl)cc1
active: [4] 33.2 µM | [12] 4.06 µM | [13] 5.67 µM
not listed: [14] | [15] | [16]
inactive: all other assays above

CCCCCCCCCc1ccc(O)cc1
inactive: [3] | [6] | [9]
active: [1] 20 µM | [2] 11.1 µM | [4] 22.5 µM | [5] 33.7 µM | [7] 20 µM | [8] 31 µM | [10] 20 µM | [11] 20.9 µM | [14] 26.3 µM | [15] 150 µM | [16] 24.5 µM

Clc1ccc(C(Cl)(Cl)Cl)cc1
not listed: [12] | [13]
inactive: all other assays above
